HPGD block = blocks human HPGD enzyme activity | purified HPGD, NADH fluorescence kinetic, PGE2 substrate | Potency, µM, without a hit: at the top dose activity change, negative = inhibition, hits mostly inhibitors | 4.3% of 150,000 active; further: potency means the concentration at half of the fitted maximal effect
Target sequence (P15428 whole entry, looked up): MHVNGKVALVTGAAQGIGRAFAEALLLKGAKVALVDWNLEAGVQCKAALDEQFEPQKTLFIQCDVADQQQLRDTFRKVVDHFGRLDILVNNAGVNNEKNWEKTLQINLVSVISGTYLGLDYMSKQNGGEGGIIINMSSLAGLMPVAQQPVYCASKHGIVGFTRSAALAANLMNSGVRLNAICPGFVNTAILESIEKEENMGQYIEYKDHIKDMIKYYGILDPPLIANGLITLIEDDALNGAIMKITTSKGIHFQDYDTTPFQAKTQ
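20 nM HPGD preincubated 15 min at room temperature with compound in 50 mM Tris-HCl pH 8, 0.01% Tween 20. Started with 1 mM NAD+ and 30 uM prostaglandin E2; NADH fluorescence (360/450 nm) read 5 times over 30-s intervals, last minus first.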
IMPase inh = IMPase inhibition in cells. P97697. CHO-M1 cells, IP1 accumulation, HTRF TR-FRET ratio. inhibition (IP1 accumulation), % at 46.1 µM. 120,000 tested, under 10 active. AID 901; active means well fitted curve in the direction sought with a large enough effect in the signal ratio, not every such curve was filed as active; inconclusive means small, poorly fitted or top-dose-only effect, or a change in a side signal; inactive means no such curve, though single readings can be large or run the other way; the % refers to the signal ratio;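 further: cells stimulated with carbachol in lithium chloride buffer; plate controls were DMSO basal wells for no effect and reference inhibitor wells for full effect; higher means more IMPase inhibition seen as more IP1 and lower FRET ratio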
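CHO-M1, 2000 cells/well, cultured 16–30 h; cpd up to 46 uM; carbachol (50 uM solution, stimulation buffer w/ 50 mM LiCl, pH 7.4), 30 min 37C; IP-One TR-FRET, 10 min RT; Ex 320/Em 665, 620; Hill-fit AC50.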
ALDH1A1 block = ALDH1A1 (human) enzyme inhibition. 7.3% of 220,000 active. Purified ALDH1A1, NADH fluorescence, propionaldehyde substrate. Potency, µM (titrated, usually from 75.3 µM), for inactives: at the highest dose activity, negative = inhibition, most hits filed as inhibitors. P00352;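 further: potency means the concentration at half of the fitted maximal effect; plate controls were no enzyme wells and a reference inhibitor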
An asterisk follows results filed as active; u = inconclusive; x = no result given; [ ] = remark or other dose. Hits are enriched below; roughly 9% of the tested compounds scored in any of these assays. Unless noted, the call rests on the fitted dose curve; in most records, active means well fitted inhibition curve with a large enough effect (not every such curve was filed as active); inconclusive means small, poorly fitted or top-dose-only effect, or another doubt; inactive means no such curve, though single readings can be large or run the other way. Unless noted, on the % scale 0 is the no-effect control and ±100 the full control effect.

SMILES	HPGD block	IMPase inh	ALDH1A1 block
CCCC(=O)Nc1nc2ccc(OCC)cc2s1	-4%	14	-6%
CCOC(=O)N1CCN(CC(=O)c2ccc3c(c2)CCN3C(C)=O)CC1	-3%	2	25µM*
CCOC(=O)C1=C(Nc2ccccc2)CC(C)(O)C(C(=O)OCC)C1c1ccc(Cl)cc1 (stereo unspecified)	-7%	x	-13%
CCn1c2ccc(C)cc2c2nnc(SCCN3CCOCC3)nc21	x	x	25µM*
FC(F)(F)c1cnc(NNC(=S)Nc2ccccc2Cl)c(Cl)c1	x	4	1.5µM*
O=C(Nc1ccccc1)Nc1ccc(F)c([N+](=O)[O-])c1	-10%	x	-6%
CCOC(=O)c1ccc(N)cc1	-9%	0[20.6 µM]	10%
CCOCc1c(C(=O)OCC(=O)/C(C#N)=C(\C)N)oc2ccccc12	x	x	-1%
COC(=O)Cc1[nH]nc2c1C1(C(=O)N(Cc3ccc(Cl)cc3)c3ccccc31)C(C#N)=C(N)O2 (stereo unspecified)	-4%	5	u
COC(=O)c1ccc(-c2noc(CN3CCCC(CNC(C)=O)C3)n2)cc1 (stereo unspecified)	x	x	-14%
CCNc1ccc(S(=O)(=O)N(C)C)cc1NCC(=O)Nc1ccccc1Cl	x	x	8.9µM*
C=CCn1c(SCc2nc(N)nc(N3CCCCC3)n2)nnc1-c1ccco1	16µM*	-8	22µM*
CCN(CC)CCNc1ccc2nnc(CCNS(=O)(=O)c3ccc(C)cc3)n2n1	x	x	10%
COc1ccc(OC)c(-c2cc(C(=O)NCc3cccs3)no2)c1	u	0	u
CC1(C)CC(=O)c2cc(NC(=O)c3ccccc3)c(=O)oc2C1	x	-3	u
Nc1ccc2c(c1)C(=O)C(=O)c1ccccc1-2	2.2µM*	u	2.2µM*
Cc1cc(NC(=O)c2ccc([N+](=O)[O-])cc2Cl)ccc1NC(=O)c1ccco1	-7%	x	8%
CCc1ccccc1N1CC23C=CC(O2)C(C(=O)OCC(C)C)C3C1=O (stereo unspecified)	-9%	5	7%
O=c1oc2ccccc2c(O)c1C=NCc1ccccn1	u	-4[1.84 µM]	28µM*
CCOc1ccc(C(=O)NCC2OCCc3ccccc32)cc1 (stereo unspecified)	-18%	14	-6%
Cc1cccc(OCCn2c(-c3ccc(Cl)cc3)nc3ccccc3c2=O)c1	x	0	x
CCN(CC)C(=O)CS(=O)(=O)CC(=O)Nc1cc(OCCOC)c(Cl)cc1Cl	x	x	-1%
CCCNC(=O)N1N=C(c2ccc(N)cc2)c2cc3c(cc2[C@H]1C)OCO3	-28%	1	u
Cc1nn(C)cc1/C=C/C(=O)c1ccccc1	-11%	2	-13%
O=C(Cn1c(=O)n(Cc2ccco2)c(=O)c2c3c(sc21)CCCC3)Nc1ccccc1	-11%	8	u
SMILES	HPGD block	IMPase inh	ALDH1A1 block
CN(Cc1nccn1C)C(=O)CC1C(=O)NCCN1CC(c1ccccc1)c1ccccc1 (stereo unspecified)	x	x	1%
COc1ccc(CN(C)CC(=O)Nc2sc3c(c2C#N)CCC3)cc1OC	x	x	14µM*
CCOc1ccc(NC(=O)CSc2nc(-c3cccs3)cc(C(F)(F)F)c2C#N)cc1	x	3	x
COc1ccccc1N1C(=O)CC(Sc2nc(C)cc(C)n2)C1=O (stereo unspecified)	1%	-7	9%
CCOc1cc(C2NC(=O)NC(c3ccccc3)=C2C(C)=O)ccc1OC(C)=O (stereo unspecified)	x	x	-4%
Cc1nn(-c2ccc(F)cc2)c2sc(C(=O)N3CCCCCC3)cc12	16µM*	-3	35µM*
CC1(C)CC(=O)c2sc(NS(=O)(=O)Cc3ccccc3)nc2C1	u	-7	13%
O=C(Nc1ccc(N2CCCC2)c(Cl)c1)c1cccnc1	-26%	7	8.9µM*
COc1ccc(S(=O)(=O)Oc2cccc(/C=N/N=C3/NC(=O)C(CC(=O)O)S3)c2)cc1 (stereo unspecified)	x	x	8.9µM*
Cc1nc(NC(=O)C2CC2)sc1C	-2%	x	-11%
CC(NC(=O)C1(c2cccs2)CCOCC1)c1ccccc1 (stereo unspecified)	-5%	x	9%
COc1ccc(C2C(CC(=O)O)=C(O)C(=O)N2c2ccccc2)cc1 (stereo unspecified)	-23%	0	18µM*
Cc1ccc(NC(=O)Cn2cccc2)cc1	x	x	-10%
N#CC1=C2SCN(c3ccccc3)CN2C(=O)CC1c1ccccc1Cl (stereo unspecified)	7.9µM*	2	3.2µM*
O=C1C2CC=C(Cl)CC2C(=O)N1CC1Cc2ccccc2CO1 (stereo unspecified)	22µM*	-9	22µM*
Cc1cc2nn(-c3cccc4ccccc34)nc2cc1N	u	-4	u
CCCC(C)NC(=O)COC(=O)c1ccccc1SCC(=O)NC(C)CCC (stereo unspecified)	x	x	16%
